Where “and” joins values, the source holds several entries; their conditions need not be identical. Identical values can stand only once. Records with an inconclusive call do not appear. Calls of active or inactive are those of the source. Calls follow the shape of the dose curve; as a rule, active = well fitted cell-killing curve with a large enough effect; inconclusive = small, poorly fitted or top-dose-only effect, or effect the other way; inactive = no such curve, though single readings can be large or run the other way.
Potency is read from the fitted curve at half-maximal effect.

The assay is described as follows: Viability qHTS for spleen associated tyrosine kinase inhibitor (SYKi) drug resistant MV4-11 cells (AID 1963824). Also: nearly all actives have a fitted effect of over 35% in size. The settings on record: SYKi-resistant MV4-11 viability, CellTiter-Glo, 72 h; series mostly up to 45 µM. A digest of the protocol:
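SYK inhibitor-resistant MV4-11 AML cells, 500 per well, added to predispensed compounds and incubated 72 hr at 37 C, 5% CO2. Viability measured by CellTiter-Glo luminescence after 10 min at room temperature.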
`COc1cc2c(NC3CCN(C)CC3)nc(N3CCCN(C)CC3)nc2cc1OCCCN(C)C`: the Potency was 18.6 µM (active). In the case of `CCCCCCCCCCCCCCCCOP(=O)([O-])OCC[N+](C)(C)C` it was 21.1 µM (active); in that of `CN[C@@H](C)C(=O)N[C@H](C(=O)N1CCC[C@H]1C(=O)Nc1snnc1-c1ccccc1)C1CCCCC1`, 0.132 µM (active).

As for `COc1cc2ncnc(Nc3cccc(Cl)c3F)c2cc1OC(=O)N1CCN(C)C[C@H]1C`, the Potency was 7.31 µM (active). Regarding `Cc1cc(C(=O)Nc2cc(Oc3ccc4nc(NC(=O)C5CC5)cn4n3)ccc2C)n(C)n1`, the Potency is 14.8 µM (active). With `CC/C=C(\C(=O)N[C@@H]1C(=O)N2C(C(=O)OCOC(=O)C(C)(C)C)=C(COC(N)=O)CS[C@H]12)c1csc(N)n1` the entry was “inactive”; with `Cc1ccc2nc(N)[nH]c(=O)c2c1Sc1ccncc1`, 4.61 µM (active); with `S=c1[nH]c2ccccc2s1`, 0.545 µM (active). In the case of `CCOC(=O)c1ccc(N)cc1` it was “inactive”. `OCc1c[nH]c2ccccc12`: the Potency is 24.3 µM (active). With `C#C[C@]1(OC(C)=O)CC[C@H]2[C@@H]3CCC4=C[C@@H](OC(C)=O)CC[C@@H]4[C@H]3CC[C@@]21C` the figure was 21.1 µM (active) and 14.6 µM (active); with `CCCCOc1ccc(C(=O)CCN2CCCCC2)cc1`, 16.8 µM (active).

Take `Cc1cccc(CC(=O)N2CCc3c2ccc(-c2cn(C)c4ncnc(N)c24)c3F)n1`: the Potency is 2.06 µM (active). In the case of `CN(C)CCOC1=Cc2ccccc2Sc2ccc(Cl)cc21` it was 15 µM (active); in that of `CCCCCCCCCCCC[N+](C)(C)Cc1ccccc1`, 9.44 µM (active); in that of `COc1cccc(-c2cc(F)ccc2C2Cc3nc(N)nc(C)c3C(=O)N2)n1` (stereo not given), 0.0186 µM (active). As for `COc1ccc(/C=C/C(=O)Nc2ccccc2C(=O)O)cc1OC`, the Potency result is “inactive”.

Consider `CS(=O)(=O)Nc1cc2occ(NC=O)c(=O)c2cc1Oc1ccccc1`, for which the Potency entry is “inactive”. With `O=C(O)CC1CCC(c2ccc(-c3ccc(Nc4ccc(C(F)(F)F)nc4)cn3)cc2)CC1` (stereo not given) the figure was 18.6 µM (active); with `CN1CCN(CCC(=O)N2c3ccccc3Sc3ccc(C(F)(F)F)cc32)CC1`, 23.7 µM (active); with `Nc1cccc2c(N)cccc12`, 0.545 µM (active).

For `COc1ccc(-c2ccc3c(N4CCOC[C@@H]4C)nc(N4CCOC[C@@H]4C)nc3n2)cc1CO`, the Potency was 0.148 µM (active). With `O=C(NOCC(O)CO)c1cc(Br)c(F)c(F)c1Nc1ccc(I)cc1F` (stereo not given), the Potency was 0.59 µM (active). Regarding `CCNC(=O)CCC/C=C\C[C@@H]1[C@@H](/C=C/C(O)CCc2ccccc2)[C@@H](O)C[C@@H]1O` (stereo not given in full), the Potency is 14.8 µM (active).

With `O=C(Nc1ncc(SCCN2CCCC2)s1)[C@]1(c2ccc(S(=O)(=O)C3CC3)cc2)C[C@H]1C1CCCCC1`, the Potency is 8.33 µM (active).
